Experimental data taken from PubChem BioAssay (NCI).
About 83,000 compounds went through this panel and 20% of them were active in at least one assay; those are over-represented in the sample as a whole.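 Note: values are percent growth. 100 is the growth of untreated cells, values between 100 and 0 indicate rising inhibition; between -100 and 0 indicates cell death.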 Unmarked numbers belong to inactive results. Activity calls are given as the source filed them. The calls were made as follows: active = growth percent below 10; inactive = the rest.

How the values were obtained:
Experiment in all cases: NCI-60 one-dose screen, 48 h (100 = growth as untreated, 0 = no growth, -100 = all killed)
Details in all cases: 10 µM unless noted
[1] = tested on: NCI-H23 lung
[2] = tested on: NCI-H226 lung
[3] = tested on: NCI-H322M lung
[4] = tested on: HOP-62 NSCLC
[5] = tested on: NCI-H460 lung
[6] = tested on: HOP-92 NSCLC
[7] = tested on: NCI-H522 lung
[8] = tested on: A549/ATCC NSCLC
[9] = tested on: 786-0 renal
[10] = tested on: COLO 205 colon
[11] = tested on: DU-145 prostate
[12] = tested on: MALME-3M melanoma
[13] = tested on: MDA-MB-231 breast
[14] = tested on: RXF 393 renal
[15] = tested on: SF-268 CNS
[16] = tested on: SF-295 CNS
[17] = tested on: SF-539 CNS
[18] = tested on: UACC-257 melanoma
[19] = tested on: M14 melanoma

`C=C1C(=O)O[C@H]2[C@H]1CC/C(C=Nc1ccc(C(F)(F)F)cc1N)=C\CC[C@@]1(C)O[C@@H]21` was tested, and the growth [1] was 12.4%, the growth [2] was 42.5% and the growth [3] was 54%. It also gave a growth [4] of 47.6%, a growth [5] of 15.3% and a growth [6] of 27%. The growth [7] was -56.6% (active), the growth [8] was 59.7% and the growth [9] was 25%. The growth [10] was -74.3% (active), the growth [11] was 17.4% and the growth [12] was -13.3% (active). For the same compound, the growth [13] was -26.4% (active), the growth [14] was -35.5% (active) and the growth [15] was 23.7%. For the same compound, the growth [16] was 45.4%, the growth [17] was -7.2% (active) and the growth [18] was 13%. For the same compound, the growth [19] was 5.33% (active).

For `COc1ccc(-c2nc(SCC(=O)Nc3ccc(C(=O)/C=C/c4ccc(Cl)cc4)cc3)[nH]c(=O)c2C#N)cc1`, the growth [1] was 85.4%, the growth [2] was 96.3% and the growth [3] was 88.8%. The growth [4] was 100%, the growth [5] was 99.1% and the growth [6] was 81.7%. For the same compound, the growth [7] was 77.4%, the growth [8] was 101% and the growth [9] was 105%. It also gave a growth [10] of 86.8%, a growth [11] of 103% and a growth [12] of 95.4%. It also gave a growth [13] of 38.1%, a growth [14] of 97.3% and a growth [15] of 102%. The growth [16] was 98.5%, the growth [17] was 85.8% and the growth [18] was 102%. It also gave a growth [19] of 77.9%.

Work on `N#Cc1nnn(-c2ccc(S(N)(=O)=O)cc2)c1NCC(=O)c1ccccc1` yielded a growth [1] of 98%, a growth [2] of 88.2% and a growth [3] of 91.2%. The growth [4] was 91.7%, the growth [5] was 101% and the growth [6] was 86.6%. For the same compound, the growth [7] was 83.9%, the growth [8] was 93.3% and the growth [9] was 102%. The growth [10] was 104%, the growth [11] was 106% and the growth [12] was 96.4%. For the same compound, the growth [13] was 95.1%, the growth [14] was 113% and the growth [15] was 93.6%. It also gave a growth [16] of 100%, a growth [17] of 116% and a growth [18] of 88.4%. For the same compound, the growth [19] was 97.5%.

`N#Cc1nnn(-c2ccc(S(N)(=O)=O)cc2)c1NC(=O)CCl` showed a growth [1] of 100%, a growth [2] of 95.5% and a growth [3] of 93.4%. For the same compound, the growth [4] was 92.2%, the growth [5] was 104% and the growth [6] was 96.1%. The growth [7] was 95%, the growth [8] was 92.9% and the growth [9] was 98%. It also gave a growth [10] of 110%, a growth [11] of 107% and a growth [12] of 102%. The growth [13] was 102%, the growth [14] was 109% and the growth [15] was 97.6%. It also gave a growth [16] of 98.2%, a growth [17] of 98.8% and a growth [18] of 89%. For the same compound, the growth [19] was 95.4%.

With `COc1ccc(SC2c3ccc(C)cc3Oc3nc(N)c(C#N)c(N)c32)cc1` (configuration not stated) the growth [1] was -43.8% (active), the growth [2] was -63.9% (active) and the growth [3] was 5.34% (active). For the same compound, the growth [4] was -10.6% (active), the growth [5] was -49.6% (active) and the growth [6] was -56.7% (active). For the same compound, the growth [7] was -90.3% (active), the growth [8] was 19.9% and the growth [9] was -95.4% (active). The growth [10] was -66.5% (active), the growth [11] was -88.3% (active) and the growth [12] was -87.6% (active). The growth [13] was -86.5% (active), the growth [14] was -69.2% (active) and the growth [15] was 2.01% (active). For the same compound, the growth [16] was 44.8%, the growth [17] was -75.4% (active) and the growth [18] was -74.8% (active). For the same compound, the growth [19] was -76.5% (active).

Work on `CC(C)CSc1nc(N)nc2c1ncn2C1OC(CO)C(O)C1O` (configuration not stated) yielded a growth [1] of 106%, a growth [2] of 101% and a growth [3] of 101%. The growth [4] was 95.2%, the growth [5] was 104% and the growth [6] was 147%. The growth [7] was 92.6%, the growth [8] was 102% and the growth [9] was 121%. For the same compound, the growth [10] was 101%, the growth [11] was 115% and the growth [12] was 99.5%. It also gave a growth [13] of 104%, a growth [14] of 98.7% and a growth [15] of 99.9%. The growth [16] was 72.3%, the growth [17] was 94.7% and the growth [18] was 104%. For the same compound, the growth [19] was 116%.

In the case of `CN(C)c1ccc(N=Nc2ccc(Br)cn2)c(O)c1`, the growth [1] is reported as 19.3%, the growth [2] is reported as 7.29% (active) and the growth [3] is reported as 21.1%. The growth [4] was 18.5%, the growth [5] was 3.96% (active) and the growth [6] was 50.3%. It also gave a growth [7] of 14.4%, a growth [8] of 10.3% and a growth [9] of 20.5%. The growth [10] was 7.48% (active), the growth [11] was 24.7% and the growth [12] was 17.8%. It also gave a growth [13] of 34.1%, a growth [14] of 55.5% and a growth [15] of 16.8%. The growth [16] was 17.4%, the growth [17] was -10.2% (active) and the growth [18] was -11.5% (active). For the same compound, the growth [19] was -1.74% (active).

`NC(=NCCCC1(c2ccccc2)CCCC1)Nc1ccc(Cl)cc1` was tested, and the growth [1] was 44%, the growth [2] was 96.5% and the growth [3] was 36.2%. The growth [4] was 69.6%, the growth [5] was -32.8% (active) and the growth [6] was 9.43% (active). The growth [7] was 56.9%, the growth [8] was 63.1% and the growth [9] was 65.5%. For the same compound, the growth [10] was -72.5% (active), the growth [11] was 37.8% and the growth [12] was -48.9% (active). For the same compound, the growth [13] was 1.92% (active), the growth [14] was 51.7% and the growth [15] was 58.5%. The growth [16] was 10%, the growth [17] was 51.3% and the growth [18] was 26.4%. The growth [19] was -65.5% (active).
